Source: PubChem BioAssay (University of Kansas High Throughput Screening Laboratory)
Shown is part of a subset that was picked to be rich in hits.
Pf apPOL block = Pf-apPOL DNA polymerase inhibition; Recombinant Pf-apPOL, molecular beacon fluorescence, 1.5 h; inhibition, % at 10 µM; hit rate 0.25% among 210,000
mHTT-CaM PPI inh = mHTT-calmodulin interaction abrogation | AID 1671202 | hit rate 3.6% among 190,000 | P42858 | AlphaScreen His-mHTT/GST-CaM binding, luminescence | inhibition, % at 15 µM;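 note: 0% = both proteins with DMSO and 100% = one protein alone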
An asterisk follows results filed as active. Cut-off read from the data, not from the text of the source: active = inhibition above about 50%; inactive = the rest.

`Cc1ccc(/C=C2\N=C(c3ccc(Br)cc3)OC2=O)o1` gave Pf apPOL block -1 and mHTT-CaM PPI inh -2.
Screening Cc1cccc(NC(=O)CN2CCc3ccccc3C2C(=O)N2CCC(C)CC2)c1C (stereo unspecified) returned Pf apPOL block -4 and mHTT-CaM PPI inh 4.
Screening c1ccc(Cc2c[nH]c3ccccc23)cc1 returned Pf apPOL block -1 and mHTT-CaM PPI inh 61*.
Screening Cc1cc(OCc2nc(C(=O)NC(C)C)cs2)ccc1Cl returned Pf apPOL block -10 and mHTT-CaM PPI inh 66*.
Screening Cc1c(C(=O)NCCSc2nncn2C)nnn1-c1nccs1 returned Pf apPOL block 32 and mHTT-CaM PPI inh -9.
Screening COc1cc(O)c(C(CCN2CCCC(C)C2)c2ccc3c(c2)OCO3)c(OC)c1 (stereo unspecified) returned Pf apPOL block 7 and mHTT-CaM PPI inh 33.
For COCCN1C(=O)C(O)=C(C(=O)c2ccc(C)o2)C1c1ccc(Br)cc1 (stereo unspecified) the results were Pf apPOL block 1 and mHTT-CaM PPI inh 14.
Screening c1ccc(-c2nc(SCC3COc4ccccc4O3)oc2-c2ccccc2)cc1 (stereo unspecified) returned mHTT-CaM PPI inh -13.
Screening O=C(Nc1cc(Br)cc2cccnc12)c1ccccc1Br returned Pf apPOL block -5 and mHTT-CaM PPI inh -4.
Screening Cc1ccccc1COc1cn(CC(=O)NCCc2ccccc2)c(CO)cc1=O returned Pf apPOL block -4 and mHTT-CaM PPI inh -19.
`COc1ccc(-c2ccc[nH]2)cc1` gave Pf apPOL block -31 and mHTT-CaM PPI inh 62*.
`Cn1cc(CCC(=O)NCc2ccco2)c2ccccc21` gave Pf apPOL block -12 and mHTT-CaM PPI inh 3.
For COc1cccc(CC(=O)N2CCc3c(c(C(=O)NCc4cccc(C)c4)nn3C)C2)c1 the results were Pf apPOL block -4 and mHTT-CaM PPI inh 54*.
Screening CC(C)Oc1ccc(NC(=O)c2ccc([N+](=O)[O-])cc2Cl)cc1 returned Pf apPOL block -9 and mHTT-CaM PPI inh 10.
For COC(=O)c1ccc(NC(=O)CSc2nc(=O)[nH]c3c2CCC3)cc1 the results were Pf apPOL block 2 and mHTT-CaM PPI inh 3.
O=C(Nc1ccccc1Oc1ccccc1)c1cccc(F)c1 was read as Pf apPOL block 0 and mHTT-CaM PPI inh -46.
`CC(=O)Nc1cccc(N2CC(C(=O)Nc3ccc(C(C)=O)cc3)CC2=O)c1` (stereo unspecified) gave Pf apPOL block -6 and mHTT-CaM PPI inh -4.
`CCCNC(=O)C1CCN(c2nnc(-c3ccccc3)o2)CC1` gave Pf apPOL block -2 and mHTT-CaM PPI inh 19.
`CN(C)CCCOc1ccc(I)cc1` gave Pf apPOL block -3 and mHTT-CaM PPI inh 0.
COc1ccccc1N(CC(=O)Nc1ccc(Br)c(C)c1)S(C)(=O)=O was read as Pf apPOL block -7 and mHTT-CaM PPI inh 69*.
`COc1ccc(-c2ccc(CN3C(C(C)C)C(=O)N(Cc4cn(CC5CCCCC5)nn4)CCS3(=O)=O)cc2)cc1` (stereo unspecified) gave Pf apPOL block -1 and mHTT-CaM PPI inh 20.
Screening CCCCc1c(C)c(C#N)c2nc3ccccc3n2c1NCCN1CCOCC1 returned Pf apPOL block 2 and mHTT-CaM PPI inh -8.
For C=CCn1c(CSc2ccccc2[N+](=O)[O-])n[nH]c1=S the results were Pf apPOL block 60*.
Screening CC1(C)C2CCC1(C)C(OCC(O)CN1CCN(Cc3ccc(Cl)cc3)CC1)C2 (stereo unspecified) returned Pf apPOL block -4 and mHTT-CaM PPI inh 100*.
`COc1ccc(C(=O)Nc2c3c(nn2-c2cccc(C)c2)CSC3)cc1` gave Pf apPOL block -8 and mHTT-CaM PPI inh 35.
`O=C(COc1ccccc1)NC(c1ccccc1)c1cc(Cl)c2cccnc2c1O` (stereo unspecified) gave Pf apPOL block -2 and mHTT-CaM PPI inh 100*.
Screening C#CCNC(=O)C1COC2(CCC(C)CC2)N1C(=O)c1cccc(OC)c1 (stereo unspecified) returned Pf apPOL block -5 and mHTT-CaM PPI inh 5.
CCN1CCN(Cc2c(O)ccc3c2OC(=Cc2cccc(OC)c2OC)C3=O)CC1 was read as Pf apPOL block 2 and mHTT-CaM PPI inh 7.
Screening COc1cccc(C(C)NC(=O)c2cc3ccccn3c2)c1 (stereo unspecified) returned Pf apPOL block -3 and mHTT-CaM PPI inh 68*.
Screening Oc1ccc(C2Oc3ccccc3C3CC(c4cccs4)=NN32)cc1 (stereo unspecified) returned Pf apPOL block -6 and mHTT-CaM PPI inh 51*.
Screening COc1cc(OC)c2ccc(=O)oc2c1C(CCN1CCCC1)c1ccc(N(C)C)cc1 (stereo unspecified) returned Pf apPOL block 0 and mHTT-CaM PPI inh 46.
For COc1ccc(N=c2scc(-c3ccc(Br)cc3)n2CCO)cc1 the results were Pf apPOL block 5 and mHTT-CaM PPI inh 59*.
`O=c1c([N+](=O)[O-])c(O)c2ccccc2n1-c1ccccc1` gave Pf apPOL block -3 and mHTT-CaM PPI inh -6.
O=C(O)CCCN1C(=O)SC(=Cc2ccc(Cl)cc2)C1=O was read as Pf apPOL block -18 and mHTT-CaM PPI inh -2.
For CCOc1ccc(N2COc3ccc(Br)cc3C2)cc1 the results were Pf apPOL block -1 and mHTT-CaM PPI inh 84*.
`O=C(NCCNc1ccc(Nc2ccccn2)nn1)c1ncccn1` gave Pf apPOL block -1 and mHTT-CaM PPI inh 100*.
CC(NC(=O)C(=O)NCC1CCCO1)c1ccccc1 (stereo unspecified) was read as Pf apPOL block -10 and mHTT-CaM PPI inh -12.
O=C1CC(c2ccccc2)CC2=C1C(c1ccc(Cl)cc1)Nc1ccccc1N2 (stereo unspecified) was read as Pf apPOL block 10 and mHTT-CaM PPI inh 45.
`Cc1cccc(CNC(=O)c2nn(C)c3c2CN(C(=O)COc2ccc(F)cc2)CC3)c1` gave Pf apPOL block -3 and mHTT-CaM PPI inh 63*.
For O=c1oc2c(CN3CCCC3)c(O)ccc2c2c1CCC2 the results were Pf apPOL block -4 and mHTT-CaM PPI inh -3.
COc1cc(OC)c(CNC2CCCC2)cc1Br was read as Pf apPOL block 2 and mHTT-CaM PPI inh -3.
`O=C(NC1CCCCC1)C1CCN(C(=O)c2ccc(Cl)cc2Cl)CC1` gave Pf apPOL block -8 and mHTT-CaM PPI inh 4.
For O=C1C(=O)N(c2cccnc2)C(c2ccccc2[N+](=O)[O-])C1=C(O)c1ccc(Cl)cc1 (stereo unspecified) the results were Pf apPOL block -218 and mHTT-CaM PPI inh 88*.
Screening CN1CCN(CCCNC(=O)C2CCCN(c3cc(=O)n(C)c(=O)n3C)C2)CC1 (stereo unspecified) returned Pf apPOL block -6 and mHTT-CaM PPI inh -11.
COc1ccc(-c2cc3ccccn3c2)c(OC)c1 was read as Pf apPOL block -3 and mHTT-CaM PPI inh 75*.
`CC1CCN(S(=O)(=O)N2CCCC(C(=O)NC3CCCC3)C2)CC1` (stereo unspecified) gave Pf apPOL block -17 and mHTT-CaM PPI inh -13.
